In PubChem BioAssay (Tox21) one finds Potency data, which are given here for 20 compounds.

Molecules are shown by their SMILES. Results filed as inconclusive are left out. Calls of active or inactive are those of the source. Calls come from the whole dose curve; as a rule, active = well fitted inhibition curve with a large enough effect in the repeat runs; inconclusive = weak or mixed curves; inactive = no such curve, though single readings can be large or run the other way.
Potency is the fitted concentration of half-maximal effect.

Sequence of Cytochrome P450 1A2 (Homo sapiens) (P05177 whole entry, looked up): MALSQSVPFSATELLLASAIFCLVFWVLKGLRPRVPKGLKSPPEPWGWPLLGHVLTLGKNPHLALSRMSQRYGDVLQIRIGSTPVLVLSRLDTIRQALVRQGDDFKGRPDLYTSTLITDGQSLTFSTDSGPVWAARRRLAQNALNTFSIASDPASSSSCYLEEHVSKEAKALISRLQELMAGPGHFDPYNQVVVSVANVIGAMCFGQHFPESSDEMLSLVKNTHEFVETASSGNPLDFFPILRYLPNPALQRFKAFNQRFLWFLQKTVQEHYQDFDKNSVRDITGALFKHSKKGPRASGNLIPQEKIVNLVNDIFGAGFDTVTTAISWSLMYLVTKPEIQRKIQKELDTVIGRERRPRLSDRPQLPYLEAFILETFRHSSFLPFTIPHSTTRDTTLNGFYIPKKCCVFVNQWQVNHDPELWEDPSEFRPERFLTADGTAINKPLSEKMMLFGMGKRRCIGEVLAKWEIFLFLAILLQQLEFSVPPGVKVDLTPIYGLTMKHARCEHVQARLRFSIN

In the assay the target is Cytochrome P450 1A2 (Homo sapiens) (UniProt P05177). Briefly: Cytochrome P450 Family 1 Subfamily A Member 2 (CYP1A2) small molecule antagonists: luciferase reporter qHTS assay (AID 1671199). Note: nearly all actives have a fitted effect of over 50% in size. The following applies: P450-Glo CYP1A2 enzyme, luciferin luminescence, 1 h; series mostly up to 115 µM. The method in brief:
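CYP1A2 turnover of a luminogenic substrate was quantified after 1 h with NADPH regeneration at room temperature. Furafylline served as positive control.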
For orientation: Reporter assays use an easily measured gene product as a stand-in for the process of interest.
For `Nc1ccc(F)cc1`, the Potency result was “inactive”.

Consider `Cc1ccc2c(c1[N+](=O)[O-])C(=O)c1ccccc1C2=O`, for which the Potency was 4.93 µM (active).

In the case of `O=C(Oc1ccccc1)c1ccc2ccccc2c1O`, the Potency was 5.64 µM (active).

As for `CCCCCCCC(=O)Oc1c(Br)cc(C#N)cc1Br`, the Potency is 12.6 µM (active).

As to `CC(=O)NNC(C)=O`, the Potency result was “inactive”.

With `CCOC(=O)N1CCC(Nc2ccc(Cl)cc2N)CC1`, the Potency entry was “inactive”.

Consider `COc1ccc(-c2cc(=S)ss2)cc1`, for which the Potency was 0.911 µM (active).

As to `Cc1ccc(Cl)cc1N`, the Potency was 10.2 µM (active).

With `CC(C)(C)C1(CCc2ccc(Cl)cc2)CO1` (stereo not given), the Potency was 20 µM (active).

In the case of `CCCc1nc2c(C)cc(-c3nc4ccccc4n3C)cc2n1Cc1ccc(-c2ccccc2C(=O)O)cc1`, the Potency result is “inactive”.

Consider `O=C1[C@@H]2[C@H]3CC[C@H](C3)[C@@H]2C(=O)N1CCCCN1CCN(c2ncccn2)CC1`, for which the Potency entry was “inactive”.

Take `O=C(C(=O)c1ccco1)c1ccco1`: the Potency was 35.9 µM (active).

On to `CC(C)(C(=O)c1cccnc1)c1cccnc1`, for which the Potency result is “inactive”.

For `CC(C)OC(=O)c1ccccc1C(=O)OC(C)C`, the Potency was 3.56 µM (active).

Consider `CC(C)COC(=O)c1ccc(O)cc1`, for which the Potency is 2.82 µM (active).

Take `COc1ccc(/C=C/C(=O)c2ccc(OC)cc2OC)cc1`: the Potency was 4.56 µM (active).

As for `CC1=C2[C@@H]([C@H](C)CC[C@H]2/C=C(\C)C(=O)O)[C@H](O)C1`, the Potency entry was “inactive”.

`OCC(CO)n1cnc(-c2ccc(F)cc2)c1-c1ccnc(Oc2ccccc2)n1`: the Potency result was “inactive”.

Turning to `O=C1OC[C@H](Cc2cccc(O)c2)[C@H]1Cc1cccc(O)c1`, the Potency was 10.7 µM (active).

`COc1cc(S(=O)(=O)Nc2ccccc2)c(OC)cc1N`: the Potency was 39.9 µM (active).
